Experimental data from ChEMBL document CHEMBL1201862, “PubChem BioAssay data set” (2004).
Screen size: about 400,000 compounds; about 2,100 (0.53%) were called active. Roughly 14% stayed inconclusive and do not appear here. No rule for the calls is given here. Only a selection was taken, and actives are over-represented in it overall.

Target: Ataxin-2 (Homo sapiens) (UniProt Q99700)
Experiment: qHTS for Inhibitors of ATXN expression.
Assay type: functional

Ataxin-2 (Homo sapiens), sequence (Q99700 whole entry): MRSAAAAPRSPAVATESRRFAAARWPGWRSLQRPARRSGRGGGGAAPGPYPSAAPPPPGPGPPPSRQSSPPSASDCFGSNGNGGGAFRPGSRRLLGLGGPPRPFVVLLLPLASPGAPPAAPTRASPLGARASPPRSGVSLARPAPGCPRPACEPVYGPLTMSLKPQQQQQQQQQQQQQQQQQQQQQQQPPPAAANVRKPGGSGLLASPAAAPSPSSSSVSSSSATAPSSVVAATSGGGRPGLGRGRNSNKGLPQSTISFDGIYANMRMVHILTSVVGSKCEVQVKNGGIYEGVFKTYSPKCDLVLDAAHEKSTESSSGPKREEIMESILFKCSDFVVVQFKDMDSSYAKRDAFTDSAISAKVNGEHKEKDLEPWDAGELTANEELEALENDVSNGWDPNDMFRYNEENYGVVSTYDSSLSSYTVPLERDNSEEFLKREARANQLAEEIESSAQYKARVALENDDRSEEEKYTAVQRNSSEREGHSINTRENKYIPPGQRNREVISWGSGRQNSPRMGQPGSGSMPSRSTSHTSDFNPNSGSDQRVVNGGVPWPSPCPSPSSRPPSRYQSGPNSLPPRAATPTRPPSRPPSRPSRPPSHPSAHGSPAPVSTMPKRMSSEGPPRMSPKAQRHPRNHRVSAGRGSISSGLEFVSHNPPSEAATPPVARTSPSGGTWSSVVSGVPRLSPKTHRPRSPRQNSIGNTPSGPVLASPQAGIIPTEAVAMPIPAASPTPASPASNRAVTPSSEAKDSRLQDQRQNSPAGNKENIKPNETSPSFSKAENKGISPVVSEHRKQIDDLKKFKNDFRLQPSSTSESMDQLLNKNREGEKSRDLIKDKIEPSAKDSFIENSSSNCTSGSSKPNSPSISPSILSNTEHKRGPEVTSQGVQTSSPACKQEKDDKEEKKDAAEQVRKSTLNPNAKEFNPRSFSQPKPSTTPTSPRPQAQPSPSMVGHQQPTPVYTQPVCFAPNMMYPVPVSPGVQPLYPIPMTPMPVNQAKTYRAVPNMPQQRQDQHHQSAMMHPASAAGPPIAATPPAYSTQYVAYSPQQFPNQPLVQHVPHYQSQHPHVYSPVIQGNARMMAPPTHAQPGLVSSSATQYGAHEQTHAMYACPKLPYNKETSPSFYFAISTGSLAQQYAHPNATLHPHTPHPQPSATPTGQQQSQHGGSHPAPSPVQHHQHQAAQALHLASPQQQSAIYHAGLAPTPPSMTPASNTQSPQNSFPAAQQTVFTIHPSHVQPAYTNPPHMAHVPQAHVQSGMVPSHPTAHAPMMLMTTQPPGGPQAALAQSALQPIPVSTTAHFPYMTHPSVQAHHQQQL

Row | Compound | Potency
1 | CCOc1ccc(NC(=O)Cc2cccc3ccccc23)c([N+](=O)[O-])c1 | inactive
2 | N#C/C(=N/Nc1ccc(OC(F)(F)F)cc1)C(N)=S | 10 µM (active)
3 | COc1ccccc1C1C=C(c2ccc(C(C)C)cc2)Nc2nnnn21 (centres undefined) | inactive
4 | COc1ccc(N2C(=O)/C(=C\Nn3cnnc3)c3ccccc3C2=O)cc1 | inactive
5 | CCc1ccc(-c2cc(C(F)(F)F)n3nc(C(=O)Nc4c(C)nn(Cc5ccc(F)cc5)c4C)cc3n2)s1 | inactive
6 | N=c1c(C(=O)NC2CCCC2)cc2c(=O)n3ccccc3nc2n1CC1CCCO1 (centres undefined) | inactive
7 | O=C(C1=NN(c2ccccc2)C2C(=O)N(c3ccccc3Cl)C(=O)C12)c1ccccc1 (centres undefined) | inactive
8 | CN1CCN(C2=CC3=CC(=C(C#N)C#N)CCC3CC2)CC1 (centres undefined) | inactive
9 | Cc1ccsc1CN(C)CC(=O)NCC(=O)Nc1ccc(F)cc1 | inactive
10 | CCNc1nc(NCC)nc(N/N=C(\C)c2ccc(OC)cc2)n1 | inactive
11 | COc1ccc(NC(=O)N(C)[C@H]2C[C@H]3c4[nH]c5ccc(-c6cccc(C)c6)cc5c4CCN3C[C@H]2[C@H](C)O)cc1 | 39.8 µM (active)
12 | COC(=O)c1ccc(NCc2c(O)ccc(O)c2Br)cc1Cl | 28.2 µM (active)
13 | O=C1CCCC(O)=C1Sc1cc(Cl)c(Cl)cc1Cl | inactive
14 | C[C@H](O)[C@@H]1C(=O)N2CCc3c([nH]c4ccccc34)[C@@H]2C[C@@H]1N(C)C(=O)c1ccco1 | inactive
15 | O=C(N/N=C/C(Br)=C/c1ccccc1)c1ccncc1 | 31.6 µM (active)
16 | O=c1oc2ccccc2cc1-c1nc2c(s1)CCc1ccccc1-2 | inactive
17 | COc1ccc(C(CNC(=O)c2ccc(-c3ccccc3Cl)o2)N2CCCC2)cc1 (centres undefined) | 17.8 µM (active)
18 | CCOc1ccc(C(=O)C(CN2CCOCC2)c2ccccc2)cc1 (centres undefined) | 35.5 µM (active)
19 | C[C@@H]1CCCCO[C@H](CN(C)Cc2ccccc2)[C@@H](C)CN([C@H](C)CO)C(=O)c2cc(NS(=O)(=O)c3ccc(Cl)cc3)ccc2O1 | 35.5 µM (active)
20 | O=c1c2ccccc2oc2cc(NCCCN3CCOCC3)ccc12 | inactive

Row | Compound | Potency
21 | COC(=O)C1CCN(C(c2cc(OC)c(OC)c(OC)c2)c2sc3nc(C)nn3c2O)CC1 (centres undefined) | inactive
22 | O=C(c1ccco1)N1CCN(c2c(O)nc3ccc(Cl)cc3c2-c2ccccc2)CC1 | 28.2 µM (active)
23 | COc1ccc(-c2oc(NC(=O)CCl)c(C#N)c2-c2ccc(OC)cc2)cc1 | 31.6 µM (active)
24 | CC(C)n1c(=N)c(C(=O)NCCc2ccccc2)cc2c(=O)n3ccccc3nc21 | inactive
25 | Cc1nn(-c2ccccc2)c(Cl)c1C(=O)NNC(=O)c1ccncc1 | inactive
26 | O=C(c1cccc(Cl)c1)N1CCC(=O)N(C(COCc2cccc(Cl)c2)Cc2ccccc2)CC1 (centres undefined) | 35.5 µM (active)
27 | Cc1cc(=O)oc2c3c4c(cc12)OCCN4CCC3 | inactive
28 | O=C(Cn1nnc2ccccc2c1=O)Nc1ccc(S(=O)(=O)N2CCOCC2)cc1 | inactive
29 | Cc1cccn2c(=O)c3cc(C(=O)NC4CCCC4)c(=N)n(CC4CCCO4)c3nc12 (centres undefined) | inactive
30 | C=CCNc1nc2ccccc2nc1NS(=O)(=O)c1ccc(F)cc1 | inactive
31 | COc1ccc(-c2nc3ccc(C)cn3c2Cc2cccc(Cl)c2)cc1OC | 35.5 µM (active)
32 | COC(=O)c1cc(=O)nc(NN=C2c3ccccc3-c3ccccc32)s1 | 14.1 µM (active)
33 | Cc1cc(/C=C2\Cc3ccccc3C2=O)c(C)n1-c1ccccc1 | inactive
34 | N=C(N)NS(=O)(=O)c1ccc(NC(=S)NC(=O)Cc2ccc(Cl)cc2)cc1 | inactive
35 | COCc1cc(C)nc2sc(C(=O)Nc3ccc(OC(F)(F)F)cc3)c(N)c12 | inactive
36 | Cc1ccc(S(=O)(=O)NC23CC4CC(CC(C4)C2)C3)cc1 | inactive
37 | Cc1ccc(C2=CC(c3ccc(C)cc3)n3ncnc3N2)cc1 (centres undefined) | inactive
38 | CCc1c(C)c2cc(Cl)c(O)c(CN(CC)CC)c2oc1=O | inactive
39 | S=C1SCN(Cc2cccnc2)CN1Cc1cccnc1 | 13.4 µM (active)
40 | Cc1cc(NC(=O)Cn2cc([N+](=O)[O-])cn2)n(Cc2ccc(F)cc2)n1 | inactive

Row | Compound | Potency
41 | Nc1c(C(=O)Nc2ccc(S(=O)(=O)N3CCCC3)cc2)sc2nc3ccc(OC(F)(F)F)cc3cc12 | 4.47 µM (active)
42 | Cc1ccc2nc(N3CCN(C(=O)CCC(=O)O)CC3)nc(-c3ccccc3)c2c1 | inactive
43 | COC(=O)C1=C(C)N(Cc2ccccc2)C(NCCc2c[nH]c3ccccc23)=N[C@H]1c1cccc(C(F)(F)F)c1 | 25.1 µM (active)
44 | O=C1C=CC(=O)C(CNc2ccc(C(=O)OCc3ccccc3)cc2)=C1 | 23.8 µM (active)
45 | Cc1cccc(C2=NN(c3ccccc3)[C@@H](C(=O)N3CCOC3=O)[C@@H]2c2ccc(F)cc2)c1 | inactive
46 | Cc1ccc(OCCCCN2CCCCC2)cc1 | inactive
47 | CC(C)(C)OC(=O)NCCc1nnc(S(=O)(=O)Cc2ccc(Cl)cc2Cl)o1 | 17.8 µM (active)
48 | CCn1nc(NC(=O)c2ccco2)c2cc3ccccc3nc21 | inactive
49 | Cc1ccc(NC(=O)COC(=O)CSC(=S)N2CCOCC2)cc1 | inactive
50 | O=C(/C=C/c1cn(CC(O)CN2CCCCC2)c2ccccc12)c1ccccc1 (centres undefined) | inactive
51 | CC(=O)Nc1cccc(-c2ccnc3c2CC(C(=O)Nc2ccc(F)c(Cl)c2)O3)c1 (centres undefined) | 22.4 µM (active)
52 | CN(C)CCNC(=O)c1cccc(-c2cnc3c(NC=O)cc(-c4cc(F)c(F)c(F)c4)cn23)c1 | 25.1 µM (active)
53 | CCCCNC(=O)NNc1nc(Cl)cc(C)c1C#N | inactive
54 | CC(C)(C)C(=O)Nc1ccc2nc(SCc3ccccc3)sc2c1 | 31.6 µM (active)
55 | O=C(Oc1ccc(C(=S)N2CCOCC2)cc1)c1cccc(Cl)c1 | inactive
56 | COc1ccc(Cn2c(C(=O)O)c(CNCCc3cc(OC)ccc3OC)c3ccc(C)cc32)cc1 | 22.4 µM (active)
57 | OCCNc1nc(-c2ccccc2)c2cc(Cl)ccc2n1 | inactive
58 | COc1ccc(C(=O)Nc2ccc(S(=O)(=O)Nc3nccc(C)n3)cc2)cc1[N+](=O)[O-] | inactive
59 | COCCNc1nc2c(-c3cccc(C(F)(F)F)c3)nnn2c2ccccc12 | inactive
